Results on 22 molecules are retold here after PubChem BioAssay (NCI).

Assay [1] is described as follows: NCI Yeast Anticancer Drug Screen. Data for the rad50 strain (AID 155).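 Also: 0% = growth of vehicle-only cultures of the same strain.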 Conditions: S. cerevisiae rad50 strain growth inhibition; at 50.0 µM; active compounds read high. The method, boiled down: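 Growth of the mutant yeast was measured after compound exposure and referenced to vehicle-treated cultures.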
Assay [2] in a line: NCI Yeast Anticancer Drug Screen. Data for the mec2-1 strain (AID 157). Conditions: S. cerevisiae mec2-1 strain, at 50.0 µM, active compounds read high. The method, boiled down:
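Compounds were applied to mec2-1 yeast cells. Their growth was then compared with that of vehicle-treated cultures to give growth inhibition.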

A short description of assay [3]: NCI Yeast Anticancer Drug Screen. Data for the sgs1 mgt1 strain (AID 161).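 Also: 0% = growth of cultures given vehicle only.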 Conditions: S. cerevisiae sgs1 mgt1 strain, at 50.0 µM, active compounds read high. The procedure, abridged: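 Yeast cells carrying a defined DNA-repair defect were exposed to test compounds. Growth inhibition was measured relative to vehicle-treated controls.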
A short description of assay [4]: NCI Yeast Anticancer Drug Screen. Data for the cln2 rad14 strain (AID 165).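 Also: 0% = growth equal to vehicle treated cultures.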 Conditions: S. cerevisiae cln2 rad14 strain, at 50.0 µM, active compounds read high. The method, boiled down: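 Strain: cln2 rad14 yeast, altered in cell cycle control and DNA damage repair. Read-out: growth inhibition vs vehicle.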
Assay [5] is described as follows: NCI Yeast Anticancer Drug Screen. Data for the bub3 strain (AID 167). Conditions: S. cerevisiae bub3 mutant strain, at 50.0 µM, active compounds read high. The method, boiled down: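 Whole-cell yeast assay. The mutant strain was incubated with compounds, and growth inhibition was determined by comparison with vehicle-treated cells.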
Assay [6] in a line: NCI Yeast Anticancer Drug Screen. Data for the mlh1 rad18 strain (AID 175). Conditions: S. cerevisiae mlh1 rad18 strain growth inhibition; at 50.0 µM; active compounds read high. The procedure, abridged:
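A repair-deficient yeast strain is exposed to test compound, and growth is scored relative to vehicle-treated controls.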

The panel holds about 79,000 compounds, 15% with a hit somewhere; the sample as a whole holds those more often. Unmarked numbers belong to inactive results. Activity calls are given as the source filed them. Rule as the data show it: active = growth inhibition above about 70%; inactive = the rest.

In the case of `CC(=N\[O-])/C(C)=N/[O-].CC(=N\[O-])/C(C)=N/[O-].[Cu+2]`, the growth inhibition is 42.8% in assay [1]; 22.9% in assay [2]; 15% in assay [3]; -18.9% in assay [4]; 33.5% in assay [5].

With `CC(C)OP(=O)(OC(C)C)C(=O)Nc1ccc(Cl)cc1`, the growth inhibition was -24.9% in assay [1]; 16.1% in assay [2]; 5.85% in assay [3]; -29.9% in assay [4]; 16.5% in assay [5].

With `CC(=O)O[C@H]1C(=O)[C@@]2(C)[C@H]([C@H](OC(=O)c3ccccc3)[C@@]3(O)C[C@H](O)C(C)=C1C3(C)C)[C@]1(OC(C)=O)CO[C@@H]1C[C@@H]2O`, the growth inhibition in assay [1] is 8.05%; in assay [2], -10.9%; in assay [3] it was 6%; in assay [4], 8.35%; in assay [5], 12.5%.

For `O=[N+]([O-])c1ccc(CI)cc1`, the growth inhibition was 5.65% in assay [1]; 34.2% in assay [2]; 36.6% in assay [3]; -3.55% in assay [4]; 13.4% in assay [5].

As for `C=C(C)[C@]12CC(C)C34OC(/C=C\C=C\CCCCCCCCC)(O[C@@H]1[C@@H]3[C@@H]1O[C@]1(CO)[C@@H](O)[C@]1(O)C(=O)C(C)=C[C@@H]41)O2` (stereo partly specified), the growth inhibition was 74.4% (active) in assay [1]; 70% (active) in assay [2]; 84.9% (active) in assay [3]; 73% (active) in assay [4]; 73.1% (active) in assay [5].

Turning to `COc1cc(C=Nc2ccc(C(=O)O)c(O)c2)ccc1N(CCCl)CCCl`, the growth inhibition in assay [1] was 60.8%; in assay [2], 15.1%; in assay [3] it was 65.2%; in assay [4] it was 41%; in assay [5], -3.95%.

As to `CC(C)N([PH2+]N(C(C)C)C(C)C)C(C)C.[C-]#[O+].[C-]#[O+].[C-]#[O+].[C-]#[O+].[C-]#[O+].[Mo]`, the growth inhibition in assay [1] was 9.4%; in assay [2], 15.9%; in assay [3] it was -2.2%; in assay [4] it was 17.1%; in assay [5], 6.35%.

As to `Cc1cc(S(=O)(=O)F)ccc1NC(=O)NCc1ccc([N+](=O)[O-])cc1`, the growth inhibition in assay [1] is 2.75%; in assay [2], 15.7%; in assay [3], 24.1%; in assay [4], -1.95%; in assay [5] it was 18.1%.

Take `COC(=O)C(Cl)Cl`: the growth inhibition in assay [1] is 9.2%; in assay [2] it was -17.1%; in assay [3], -1.85%; in assay [4] it was -47.9%; in assay [5] it was -5.6%.

In the case of `COc1cc(C2c3[nH]c4ccccc4c3C[C@H]3COC(=O)N23)cc(OC)c1OC` (stereo partly specified), the growth inhibition is 62.6% in assay [1]; 15.3% in assay [2]; 57.5% in assay [3]; 24.4% in assay [4]; 54% in assay [5].

`FC1(F)[Se]C2C3CCC(C3)C2C1(F)F` (stereo unspecified): the growth inhibition in assay [1] is -30.9%; in assay [2], -11.6%; in assay [3] it was -3.6%; in assay [4] it was -16.1%; in assay [5], -0.15%.

With `CC(=O)OC(C)(C)/C=C/C(=O)[C@](C)(O)[C@H]1[C@H](O)C[C@@]2(C)[C@@H]3CC=C4[C@@H](C[C@H](O)C(=O)C4(C)C)[C@]3(CO)C(=O)C[C@]12C`, the growth inhibition in assay [1] is 21.1%; in assay [2] it was -12.9%; in assay [3], 15.3%; in assay [4] it was -7.8%; in assay [5] it was 18.6%.

For the molecule `CCCCCC[n+]1noc(N)c1-c1ccc(-c2c(N)on[n+]2CCCCCC)cc1`, the growth inhibition is 17.6% in assay [1]; -1.35% in assay [2]; 26.1% in assay [3]; 21.8% in assay [4]; 16.2% in assay [5].

`C(=NCCN=CC1CCCC[N-]1)C1CCCC[N-]1.[Cu+2].[O-][Cl+3]([O-])([O-])O` (stereo unspecified): the growth inhibition in assay [1] was 79.8% (active); in assay [2], 71% (active); in assay [3], 44.5%; in assay [4], 90% (active); in assay [5], 69.5%.

Regarding `CCC(C)OC(=O)Nc1cccc(OC(=O)NC)c1` (stereo unspecified), the growth inhibition in assay [1] is 4.75%; in assay [2] it was -22.6%; in assay [3], -2.1%; in assay [4] it was -2.15%; in assay [5], -1.6%.

As to `COc1cc(/C=C(\C)[N+](=O)[O-])cc(OC)c1`, the growth inhibition was 18.9% in assay [1]; 16.1% in assay [2]; 34% in assay [3]; 58.2% in assay [4]; 64.7% in assay [5].

Consider `[Cl][Ni][Cl].[NH-]CCN1CC1.[NH-]CCN1CC1`, for which the growth inhibition was -9.75% in assay [1]; 19.4% in assay [2]; 19.4% in assay [3]; -26.4% in assay [4]; -4.55% in assay [5]; -5.75% in assay [6].

For the molecule `O=S1(=O)OCCO1`, the growth inhibition was -3.5% in assay [1]; -9% in assay [2]; -3.8% in assay [3]; -27.4% in assay [4]; -5.55% in assay [5]; 7.9% in assay [6].

Regarding `O=[As](O)(O)c1cccc(O)c1`, the growth inhibition in assay [1] was -6.8%; in assay [2] it was -7.25%; in assay [3] it was -8.65%; in assay [4], 3.7%; in assay [5], 9.25%; in assay [6] it was -16.1%.

In the case of `CC(=O)CC(C)C(=O)O` (stereo unspecified) (tested in a mixture with another compound), the growth inhibition was -5.9% in assay [1]; -11% in assay [2]; -16.6% in assay [3]; -6.55% in assay [4]; -5.6% in assay [5]; -20.6% in assay [6].

On to `CCCn1cc2c3c(cccc31)[C@H]1C[C@@H](C)CN(C)[C@@H]1C2`, for which the growth inhibition in assay [1] was 49.4%; in assay [2], 45.4%; in assay [3], 41%; in assay [4], 45.1%; in assay [5] it was 44%; in assay [6], 36.5%.

Turning to `C[N+](C)=C(Cl)Cl`, the growth inhibition was 1.75% in assay [1]; -30.1% in assay [2]; -8.1% in assay [3]; 4.15% in assay [4]; -7.85% in assay [5]; -12.9% in assay [6].
